Molecules are shown by their SMILES. Unmarked numbers belong to inactive results. Active and inactive are the calls of the source. Rule as the data show it, unless noted: active = inhibition above about 42%; inactive = the rest.

In one experiment the target is Nuclear receptor subfamily 5 group A member 2 (Homo sapiens) (UniProt O00482). Put plainly: NR5A2 activity suppression in reporter cells – cell-based, luminescence, confirmation (AID 651613).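 Also: HEK293T cells co-transfected with LRH-1 and StAR promoter luciferase reporter; 0% = vehicle wells and 100% = parental cells lacking receptor.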 The settings on record: cell-based LRH-1 luciferase reporter, inverse agonism; at 3.6 µM; active compounds read high.
Nuclear receptor subfamily 5 group A member 2 (Homo sapiens), sequence (O00482 whole entry, looked up): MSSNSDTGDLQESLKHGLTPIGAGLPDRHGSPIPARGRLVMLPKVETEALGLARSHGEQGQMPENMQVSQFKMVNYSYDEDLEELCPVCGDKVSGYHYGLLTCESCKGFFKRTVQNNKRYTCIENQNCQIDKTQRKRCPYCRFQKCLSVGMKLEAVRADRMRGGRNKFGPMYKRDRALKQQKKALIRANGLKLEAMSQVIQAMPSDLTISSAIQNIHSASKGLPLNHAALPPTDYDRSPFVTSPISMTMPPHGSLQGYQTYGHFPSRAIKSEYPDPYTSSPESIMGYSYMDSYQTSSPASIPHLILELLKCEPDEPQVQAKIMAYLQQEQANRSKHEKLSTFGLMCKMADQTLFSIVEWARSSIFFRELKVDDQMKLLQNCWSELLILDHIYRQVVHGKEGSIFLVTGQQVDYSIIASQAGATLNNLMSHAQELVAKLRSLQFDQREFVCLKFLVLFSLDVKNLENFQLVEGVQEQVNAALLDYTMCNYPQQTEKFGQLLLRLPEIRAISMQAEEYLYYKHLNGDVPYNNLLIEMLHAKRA
As to `Cc1cc(C(=O)COC(=O)c2ccccc2Br)c(C)n1CC1CCCO1` (stereo not given), the inhibition is 20.4%.

Turning to `CC1CCc2nc(N)c(C#N)c(-c3cccnc3)c2C1` (stereo not given), the inhibition is 52.9% (active).

Take `O=C(CCl)N(c1ccccc1)C1CCS(=O)(=O)C1` (stereo not given): the inhibition is 71.3% (active).

Turning to `CC(=O)OC[C@]12CC[C@H]3[C@@](C)(CC[C@H]4C(C)(C)CCC[C@]34C)[C@@H]1CC(C1=CC(=O)OC1O)O2` (stereo not given in full), the inhibition was 110% (active).

With `CC1CCCN(c2ncnc3c2cnn3-c2ccc(Cl)cc2)C1` (stereo not given), the inhibition was 60.3% (active).

Regarding `Cc1ccc(/C=C2\SC(=S)N(CCCC(=O)Nc3ccccn3)C2=O)cc1`, the inhibition was 45.8% (active).

On to `COc1ccc(-n2ncc3c(N(C)C4CCCCC4)ncnc32)cc1`, for which the inhibition is -23.3%.

`c1csc(CNc2ccc3c(c2)OCCO3)c1`: the inhibition is -77.1%.

As for `Cc1cc(C(=O)COC(=O)c2ccccc2O)c(C)n1Cc1cccs1`, the inhibition is 59% (active).

For `COc1ccccc1-c1nnc(Sc2nc([N+](=O)[O-])nn2C)o1`, the inhibition was 62% (active).

Turning to `Nc1ccc(-c2cc3ccccc3oc2=O)cc1`, the inhibition was 73.5% (active).

Turning to `OCC1OC(n2ccc3c2ncn2ncnc32)C(O)C1O` (stereo not given), the inhibition is 49.2% (active).

`COc1ccc2cc3c(N)nn(C(=O)c4ccccc4[N+](=O)[O-])c3nc2c1`: the inhibition was 67.5% (active).

For the compound `O=C(CC1CS(=O)(=O)CC1CC(=O)Nc1ccc2c(c1)OCCO2)Nc1ccc2c(c1)OCCO2` (stereo not given), the inhibition was -91.7%.

For the compound `CC1CCC(C(C)C)C(OC(=O)Cn2c(-c3ccc(F)cc3)[n+](C)c3ccccc32)C1` (stereo not given), the inhibition was 108% (active).

Regarding `CC(C)Nc1ncnc2ccc(Br)cc12`, the inhibition was 61.1% (active).

As for `Nc1cc2ccncc2c2ccccc12`, the inhibition was 75.6% (active).

Regarding `Cc1ccc2oc(/N=C(\N)NC(=O)C(C)(C)C)nc2c1`, the inhibition is 51.4% (active).

In the case of `COC1=CC(=O)c2c(ccc3ncnc(N)c23)C1=O`, the inhibition is 82.8% (active).

For the compound `CC(C)(C)C(=O)/C(=C/c1ccncc1)n1cncn1`, the inhibition was 42.6% (active).

As for `O=c1c2ccccc2oc2cc(C#CC3(O)CCCCC3)ccc12`, the inhibition was -129%.

For the compound `Cc1cc(C(=O)CN2C(=O)c3ccccc3S2(=O)=O)c(C)n1CC1CCCO1` (stereo not given), the inhibition is 81% (active).

Regarding `CC(C)(C)OC(=O)NCCCCCc1cn([C@@H](CO)C(=O)NCCCCCCCCCCC(=O)N2CCN(C(=O)OC(C)(C)C)CC2)nn1`, the inhibition was 69.4% (active).

With `Clc1ccc(-n2ncc3c(N4CCCCCC4)ncnc32)cc1`, the inhibition was 24.8%.

Regarding `CC(=O)NC(c1ccc(C(C)C)cc1)c1ccc2cccnc2c1O` (stereo not given), the inhibition is 105% (active).

With `Cc1ccc(C(=O)N/N=C/c2c(O)ccc3ccccc23)cn1`, the inhibition is 102% (active).

`CCOc1cc(CNc2ccc3c(c2)OCCO3)cc(Br)c1OC`: the inhibition was -55.6%.

As for `COc1cccc(-c2nnc3n2N=C(C(C)(C)C)CS3)c1`, the inhibition was 64.9% (active).

Regarding `Cc1ccc(C(=O)N/N=C/c2ccc([N+](=O)[O-])s2)cc1`, the inhibition was 83.9% (active).

On to `C=C1C(=O)C2=CC1CCC(=O)C1(C)CCC(OC(C)=O)C(C)(C)C1CC2O` (stereo not given), for which the inhibition is 3.03%.

In the case of `COc1cccc(N2CCN(c3ncnc4c3cnn4-c3ccc(C)cc3C)CC2)c1`, the inhibition is 97.4% (active).

With `COc1cc(NC(=O)COc2cc(O)c3c(c2)OC(C)(C)CC3=O)cc(OC)c1OC`, the inhibition was 57.3% (active).

With `Cc1ccc(Nc2nc(N)nc(CCl)n2)c(C)c1`, the inhibition is 58.7% (active).

Consider `CC(C)(C)NCC(=Cc1ccccc1)C(=O)c1ccccc1`, for which the inhibition was 84.1% (active).

In the case of `CCCNC1=C(N(C(C)=O)c2cccc(F)c2)C(=O)c2ccccc2C1=O`, the inhibition is 68.8% (active).

Consider `CCOC(=O)c1ccc(NC(=O)c2ccc(C)c(S(=O)(=O)N3CCOCC3)c2)cc1`, for which the inhibition is 50.5% (active).

For the compound `NC(=S)NN=Cc1nccc2c(C(F)(F)C(F)(F)C(F)(F)F)cccc12`, the inhibition was 107% (active).

On to `COC1=CC(=O)c2nc(Cl)ccc2C1=O`, for which the inhibition is 65.1% (active).

With `COc1cccc2c1C(=O)c1c(O)c3c(c(O)c1C2=O)CC(O)(C(C)=O)CC3OC1CC(N(C)C)C(O)C(C)O1` (stereo not given), the inhibition is 104% (active).

For `C[C@@H](C(=O)Nc1ccc2c(c1)OCCO2)n1c(=O)[nH]c2ccccc2c1=O`, the inhibition is -28.3%.

In the next experiment the target is Steroidogenic factor 1 (Homo sapiens) (UniProt Q13285). Put plainly: inverse agonism at SF1 nuclear receptor – cell-based, luminescence, high throughput, counter-screen for LRH-1 inverse agonist project (AID 651614; in the data active = inhibition above about 44%;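 also: cells cotransfected with StAR promoter reporter and SF1 expression vector; 0% = vehicle on cells with receptor and 100% = vehicle on cells lacking receptor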). As to conditions: cell-based SF1 luciferase reporter, at 3.6 µM, active compounds read high.
Steroidogenic factor 1 (Homo sapiens), sequence (Q13285 whole entry, looked up): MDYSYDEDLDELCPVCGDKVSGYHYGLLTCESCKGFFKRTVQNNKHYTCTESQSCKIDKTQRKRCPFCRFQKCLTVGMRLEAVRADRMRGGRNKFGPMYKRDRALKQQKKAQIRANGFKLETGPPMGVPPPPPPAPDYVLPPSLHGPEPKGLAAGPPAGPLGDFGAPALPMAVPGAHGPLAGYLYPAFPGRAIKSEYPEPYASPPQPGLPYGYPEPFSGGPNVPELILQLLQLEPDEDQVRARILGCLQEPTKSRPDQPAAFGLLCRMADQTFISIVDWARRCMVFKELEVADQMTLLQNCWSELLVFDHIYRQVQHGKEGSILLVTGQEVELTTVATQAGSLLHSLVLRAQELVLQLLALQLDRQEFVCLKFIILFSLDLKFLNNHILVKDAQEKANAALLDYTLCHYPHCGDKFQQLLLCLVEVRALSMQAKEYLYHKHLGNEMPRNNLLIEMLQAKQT
Consider `Cc1cc(C(=O)COC(=O)c2ccccc2Br)c(C)n1CC1CCCO1` (stereo not given), for which the inhibition was 51% (active).

For `CC1CCc2nc(N)c(C#N)c(-c3cccnc3)c2C1` (stereo not given), the inhibition was 46.1% (active).

As to `O=C(CCl)N(c1ccccc1)C1CCS(=O)(=O)C1` (stereo not given), the inhibition is 65.1% (active).

For the compound `CC(=O)OC[C@]12CC[C@H]3[C@@](C)(CC[C@H]4C(C)(C)CCC[C@]34C)[C@@H]1CC(C1=CC(=O)OC1O)O2` (stereo not given in full), the inhibition is 97.1% (active).

`CC1CCCN(c2ncnc3c2cnn3-c2ccc(Cl)cc2)C1` (stereo not given): the inhibition is 79.2% (active).

Turning to `Cc1ccc(/C=C2\SC(=S)N(CCCC(=O)Nc3ccccn3)C2=O)cc1`, the inhibition was 64.2% (active).

Consider `COc1ccc(-n2ncc3c(N(C)C4CCCCC4)ncnc32)cc1`, for which the inhibition is 28.6%.

With `c1csc(CNc2ccc3c(c2)OCCO3)c1`, the inhibition was -20.9%.

Take `Cc1cc(C(=O)COC(=O)c2ccccc2O)c(C)n1Cc1cccs1`: the inhibition is 80.2% (active).

As for `COc1ccccc1-c1nnc(Sc2nc([N+](=O)[O-])nn2C)o1`, the inhibition was 38.3%.

`Nc1ccc(-c2cc3ccccc3oc2=O)cc1`: the inhibition was 65.2% (active).

`OCC1OC(n2ccc3c2ncn2ncnc32)C(O)C1O` (stereo not given): the inhibition was 38.8%.

With `COc1ccc2cc3c(N)nn(C(=O)c4ccccc4[N+](=O)[O-])c3nc2c1`, the inhibition is 46.9% (active).

Turning to `O=C(CC1CS(=O)(=O)CC1CC(=O)Nc1ccc2c(c1)OCCO2)Nc1ccc2c(c1)OCCO2` (stereo not given), the inhibition was -43.4%.

For the compound `CC1CCC(C(C)C)C(OC(=O)Cn2c(-c3ccc(F)cc3)[n+](C)c3ccccc32)C1` (stereo not given), the inhibition was 59.9% (active).

Take `CC(C)Nc1ncnc2ccc(Br)cc12`: the inhibition is 58.4% (active).

Regarding `Nc1cc2ccncc2c2ccccc12`, the inhibition was 63.2% (active).

For the compound `Cc1ccc2oc(/N=C(\N)NC(=O)C(C)(C)C)nc2c1`, the inhibition is 75.4% (active).

As to `COC1=CC(=O)c2c(ccc3ncnc(N)c23)C1=O`, the inhibition is 84.6% (active).

Regarding `CC(C)(C)C(=O)/C(=C/c1ccncc1)n1cncn1`, the inhibition is 46.5% (active).

For `O=c1c2ccccc2oc2cc(C#CC3(O)CCCCC3)ccc12`, the inhibition is -33.5%.

Take `Cc1cc(C(=O)CN2C(=O)c3ccccc3S2(=O)=O)c(C)n1CC1CCCO1` (stereo not given): the inhibition is 80.4% (active).

Turning to `CC(C)(C)OC(=O)NCCCCCc1cn([C@@H](CO)C(=O)NCCCCCCCCCCC(=O)N2CCN(C(=O)OC(C)(C)C)CC2)nn1`, the inhibition was 69.9% (active).

Turning to `Clc1ccc(-n2ncc3c(N4CCCCCC4)ncnc32)cc1`, the inhibition was 65.8% (active).

As for `CC(=O)NC(c1ccc(C(C)C)cc1)c1ccc2cccnc2c1O` (stereo not given), the inhibition is 86.2% (active).

`Cc1ccc(C(=O)N/N=C/c2c(O)ccc3ccccc23)cn1`: the inhibition is 89.9% (active).

In the case of `CCOc1cc(CNc2ccc3c(c2)OCCO3)cc(Br)c1OC`, the inhibition was 23.8%.

As for `COc1cccc(-c2nnc3n2N=C(C(C)(C)C)CS3)c1`, the inhibition was 60.9% (active).

Regarding `Cc1ccc(C(=O)N/N=C/c2ccc([N+](=O)[O-])s2)cc1`, the inhibition is 75.6% (active).

Consider `C=C1C(=O)C2=CC1CCC(=O)C1(C)CCC(OC(C)=O)C(C)(C)C1CC2O` (stereo not given), for which the inhibition was 33.2%.

As for `COc1cccc(N2CCN(c3ncnc4c3cnn4-c3ccc(C)cc3C)CC2)c1`, the inhibition was 89.8% (active).

`COc1cc(NC(=O)COc2cc(O)c3c(c2)OC(C)(C)CC3=O)cc(OC)c1OC`: the inhibition was 67.5% (active).

Take `Cc1ccc(Nc2nc(N)nc(CCl)n2)c(C)c1`: the inhibition is 29.4%.

`CC(C)(C)NCC(=Cc1ccccc1)C(=O)c1ccccc1`: the inhibition was 84.3% (active).

As for `CCCNC1=C(N(C(C)=O)c2cccc(F)c2)C(=O)c2ccccc2C1=O`, the inhibition is 88% (active).

For the compound `CCOC(=O)c1ccc(NC(=O)c2ccc(C)c(S(=O)(=O)N3CCOCC3)c2)cc1`, the inhibition was 66.5% (active).

Consider `NC(=S)NN=Cc1nccc2c(C(F)(F)C(F)(F)C(F)(F)F)cccc12`, for which the inhibition was 95.6% (active).

On to `COC1=CC(=O)c2nc(Cl)ccc2C1=O`, for which the inhibition is 70% (active).

As for `COc1cccc2c1C(=O)c1c(O)c3c(c(O)c1C2=O)CC(O)(C(C)=O)CC3OC1CC(N(C)C)C(O)C(C)O1` (stereo not given), the inhibition is 94.5% (active).

As for `C[C@@H](C(=O)Nc1ccc2c(c1)OCCO2)n1c(=O)[nH]c2ccccc2c1=O`, the inhibition is 20.2%.

Source of the values: PubChem BioAssay.
